HCMV antiviral: inhibitors of human cytomegalovirus. HFF cells, HCMV-luciferase reporter, 72 h; active compounds read low. activity change, negative = inhibition, % at 57.5 µM. 410,000 tested, 4.5% active; in the data active = activity change below about -60%; inconclusive = no clear call, values can overlap the other calls; inactive = above about -39%
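Human foreskin fibroblasts infected with luciferase-reporter HCMV at MOI 1 PFU/cell, compounds at two doses. Luciferase measured 72 h post infection; normalized to buffer-only basal and Salinomycin (10uM) controls.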
FMDV antiviral: antivirals against foot and mouth disease virus. 410,000 tested, 1.2% active. Potency, µM (series often up to 57.9 µM), for inactives: at the top dose activity change, negative = inhibition, actives largely listed as inhibitors. FMDV antiviral cell-based qHTS; calls by dose curve; tested in HEK293T cells; also: read-out not given here; potency is read from the fitted curve at half-maximal effect; nearly all actives have a fitted effect of over 45% in size
MARV entry inh: inhibitors of Marburg virus binding or cell entry | Marburg virus pseudotyped entry inhibition, cell reporter | Potency, µM (titrated, usually from 37.8 µM), for inactives: top-dose activity change, negative = inhibition, actives largely listed as inhibitors | 300,000 tested, 1.8% active | AID 540276; calls by dose curve; tested in HEK293 cells; also: potency is read from the fitted curve at half-maximal effect
LASV entry inh: blocks Lassa virus binding to or entry into cells; Lassa virus pseudotype entry inhibition, cell reporter; Potency, µM (titrated, usually from 37.9 µM), for the others: at the top dose activity change, negative = inhibition, most hits filed as inhibitors; 300,000 tested, 1.2% active; AID 540256; calls by dose curve; tested in HEK293 cells; also: potency is read from the fitted curve at half-maximal effect; nearly all actives have a fitted effect of over 50% in size
HCV inh: inhibitors of hepatitis C virus infection. 340,000 tested, 3.4% active. Potency, µM (series often up to 41.8 µM), without a hit: top-dose activity change, negative = inhibition, usual class: inhibitors. Huh7.5.1 HCVcc-Cre infection, luciferase reporter, 44 h; active = well fitted inhibition curve with a large enough effect; inconclusive = small, poorly fitted or top-dose-only effect, or another doubt; inactive = no such curve, though single readings can be large or run the other way; also: potency is read from the fitted curve at half-maximal effect
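Cells (1,000/well) were plated 4 h before compound, then infected with HCVcc-Cre virus (~0.5 moi). After 44 h further culture, infection was read as luciferase luminescence following a 15 min substrate incubation at room temperature.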
Starred values were filed as active, the others as inactive; u = inconclusive; x = no result shown; ! = not confirmed by another sample; [ ] = remark or other dose. Rows were chosen to be rich in hits. Some 7.9% of all compounds tested hit in one or more screens of this group. % is scaled to controls: 0 for no effect and ±100 for the full control effect.

SMILES	HCMV antiviral	FMDV antiviral	MARV entry inh	LASV entry inh	HCV inh
Nc1ccc(C(=O)C(=O)c2ccc(N)cc2)cc1	-8	8%	x	x	5%
O=C(Nc1ccc(Cl)cc1)Nc1cccc(C(=O)O)c1	16	8.9µM*	0.92µM*	0.33µM*	19%
CCN(CC)S(=O)(=O)c1cccc(NC(=O)/C=C/c2ccc([N+](=O)[O-])cc2)c1	-15	-23%	0%	-9%	u
Cc1sc2nc(CSCC(=O)Nc3ccc(Cl)cc3F)[nH]c(=O)c2c1C	4	-7%	-9%	-3%	18%
CCNC(=O)COC(=O)c1cc(C)n(-c2ccccc2)c1C	2	-2%	4%[46.1 µM]	5%[46.1 µM]	7%
O=C1NCCN1c1ccccc1	-79*	-4%	18%	u	10%
CCCCN(CCCC)CC(O)Cn1cc(/C=C/C(=O)c2ccccc2)c2ccccc21 (configuration not stated)	-106*	-15%	u	u	x
CCCCc1c(C)c(C#N)c2[nH]c3ccccc3n2c1=O	-73*	22µM*	u	u	-17%
CCCn1cc(S(=O)(=O)c2ccc(F)cc2)c(=O)c2cc(OCC)ccc21	-67*	-3%	x	x	-24%
COc1ccc(Oc2ncc3nc(C)c(=O)n(C4CC4)c3n2)cc1	x	-7%	x	x	x
C#CCNC(=O)C[C@@H]1C[C@@]2(C(=O)OCC)CCCC=C2N(Cc2ccc(Cl)cc2Cl)C1=O	-1	-3%	x	x	x
Cc1nc(C)n(CC(=O)NCC2Cc3cc(-c4ccsc4)cc(Cl)c3O2)n1 (configuration not stated)	x	-7%	x	x	x
O=C(CSc1nc(-c2ccc(F)cc2)[nH]c1-c1ccccc1)Nc1ccccc1	-21	-28%	u	14%[46.1 µM]	x
COc1cc(/C=C2\N=C(C)OC2=O)cc(OC)c1OC	2	-20%	x	x	13%
O=C(c1ccc2ccccc2c1)N1CCn2c(nnc2C(=O)N2CCOCC2)C1	-1	x	x	x	x
CCCC[C@@H](CN[C@H](C)CNC)NCC1CCC(C(C)(C)C)CC1 (some centres not stated)	-87*	-15%	x	x	u
O=C(CCCc1nc(-c2ccco2)no1)Nc1ccccc1[N+](=O)[O-]	8	5%	8%[46.1 µM]	-10%[46.1 µM]	x
Cc1cc(SCC(=O)Nc2ccc(O)cc2)n2ncc(-c3ccccc3)c2n1	-10	-24%	x	x	u
c1ccc(-c2csc(Nc3ccccn3)n2)cc1	13	-21%	u	u	-18%
CN(C)c1cc[n+](CC(=O)Nc2ccc([N+](=O)[O-])cc2Cl)cc1	-32	-16%	-15%	-2%	14%
Cc1cc(C(=O)Nc2cc(Br)ccc2O)on1	71	-4%	x	x	-5%
Cc1cc(NC(=O)c2cccc(S(=O)(=O)N3c4ccccc4CC3C)c2)no1 (configuration not stated)	10	-22%	x	x	u
COc1ccc(C(CNC(=O)c2cccc(Br)c2)N2CCCC2)cc1 (configuration not stated)	-8	-1%	12µM*	u	u
Cc1cc(C)cc(OCC(=O)NNC(=S)NC(=O)C2CC2)c1	-80*	u	u	-17%[46.1 µM]	-5%
CCCCC(=O)N[C@H]1CC[C@@]23CCCN2C(=O)CCC[C@H]3[C@H]1Cc1ccccc1	-4	x	x	x	x
SMILES	HCMV antiviral	FMDV antiviral	MARV entry inh	LASV entry inh	HCV inh
Cc1ccc(C(=O)CCS(=O)(=O)c2ccc(F)cc2)cc1	-99*	6%	x	x	u
COc1ccc2ncc3c(-c4ccc(C)c(C)c4)nn(CC(=O)Nc4ccccc4)c3c2c1	-92*	9%	x	-16%[46.1 µM]	x
CCN(CC)c1ccc(/C=N/Nc2nn[nH]n2)cc1	3	11%	x	x	6%
Cc1cc(N2CCN(C)CC2)nc2ccc(NC(=S)NCCCN3CCc4ccccc4C3)cc12	-3	-12%	4µM*	u	11µM*
O=C(/C=C\c1ccco1)Oc1cccc2cccnc12	12	9%	u	27%	u
Cc1ccc(NS(=O)(=O)c2ccc3c(c2)oc(=O)n3C)cc1	-63*	9%	u	-8%	-7%
CC1=NN(Cc2cc(C(C)(C)C)c(O)c(C(C)(C)C)c2)C(=O)C1	u	3%	x	x	-6%
Cc1ccc2nc(CSc3nnc(NC(=O)COc4ccccc4)s3)cc(=O)n2c1	u	-9%	x	7%[46.1 µM]	x
COc1cccc(/C=N/NC(=O)c2cc(-c3ccccn3)nc3ccccc23)c1O	-63*	3%	u	u	4µM*
Cc1cccc(C)c1-n1nnnc1C(C1CC1)N1C(=O)C(=O)c2ccccc21 (configuration not stated)	-4	x	x	x	x
COc1ccc(NC(=O)/C(C#N)=C/c2cc(C)n(-c3ccc(N4CCOCC4)c([N+](=O)[O-])c3)c2C)cc1	u	4µM*	-15%	u	u
COC(=O)C1CCN(Cc2ccc3c(c2)CN(C(=O)C(C)N2CCOCC2)CCO3)CC1 (configuration not stated)	x	-6%	x	x	x
CCC(=O)N1CCN(c2cc(N3CCCC3)c(F)cc2[N+](=O)[O-])CC1	u	-25%	x	x	-1%
C=CC[C@@H]1C=CC(ON=C(C)CCC(=O)OC[C@H]2O[C@H](C#Cc3ccccc3)C=C[C@H]2Oc2ccc(C)cc2)[C@H](CO)O1 (some centres not stated)	x	x	29%[14.2 µM]	x	x
O=[N+]([O-])c1ccc(C(O)CN2CCN(C/C=C/c3ccccc3)CC2)cc1 (configuration not stated)	7	0%	u	11%	13µM*
COc1ccc(CN2CCN(C(C)C(=O)N(C)Cc3cccc(F)c3)CC2)cc1OC (configuration not stated)	-102*	-29%	x	x	u
COc1cccc(C(=O)N/N=C/c2ccc(Oc3ccc([N+](=O)[O-])cn3)c(OC)c2)c1	-36	-15%	u	-22%	10µM*
Nc1cccc(C(=O)OCC(=O)Nc2cccc3c2C(=O)c2ccccc2C3=O)c1	-8	-9%	u	u	-4%
CSc1cccc(NC(=O)N2CCCC(CNS(=O)(=O)Cc3ccccc3)C2)c1 (configuration not stated)	-22	16%	5%[46.1 µM]	x	-16%
CC1(c2nc3ccccc3[nH]2)c2ccccc2C(=O)N1Cc1ccccc1 (configuration not stated)	59	6%	x	x	x
CC(C)n1ncc2c(C(=O)Nc3cccc(S(=O)(=O)N(C)C)c3)cc(C3CC3)nc21	-2	u	u	u	u
Cn1c(=O)oc2cc(S(=O)(=O)N3CCCC(C(=O)N4CCN(c5ccc(F)cc5)CC4)C3)ccc21 (configuration not stated)	5	u	u	-9%[46.1 µM]	x
Cc1cccc(N2CCN(C(=O)CCS(=O)(=O)c3ccc4c(c3)oc(=O)n4C)CC2)c1C	-62*!	u	-2%[46.1 µM]	u	11µM*
CCOC(=O)c1ccc(N2C(=O)c3n[nH]c(-c4ccco4)c3C2c2ccc(OCC)cc2)cc1 (configuration not stated)	-88*	u	11µM*	u	x
CC(=O)NS(=O)(=O)c1ccc(NC(=O)CCC(=O)Oc2ccc(C)cc2)cc1	-6	3%	x	x	-13%
COc1ccc(N(CC(=O)Nc2ccc3c(c2)OCCO3)S(=O)(=O)c2cccc(C)c2)cc1	-77*	-7%	u	u	u

High-throughput results deposited in PubChem by National Center for Advancing Translational Sciences (NCATS).
